ERK EGF block = inhibitors of EGF-stimulated ERK signaling pathway; 130,000 tested, 0.41% active; Potency, µM (top dose mostly 11.5 µM), inactives show at the highest dose activity change, negative = inhibition, hits mostly inhibitors; AID 1454; HEK293-V1b, EGF-stimulated phospho-ERK AlphaScreen; active = well fitted inhibition curve with a large enough effect;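 also: plate controls were stimulated vehicle wells for no effect and unstimulated vehicle basal for full effect; nearly all actives have a fitted effect of over 55% in size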
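Compounds are titrated over HEK293-V1b cells kept overnight in 1% FBS. After 30 min at 37C, EGF (25 nM final) triggers ERK phosphorylation for 5 min, measured by AlphaScreen in lysates.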
An asterisk follows results filed as active; [ ] = another dose, or the depositor's remark. The full list was thinned out, with hits kept by preference. Potency is read from the fitted curve at half-maximal effect.

SMILES	ERK EGF block
COc1ccc(-n2nc([N+](=O)[O-])c(=NCCC3=CCCCC3)n2O)cc1	28µM*
N.N.N.N.N.N.N.N.N.N.N.N.N.N.O.O.[Cl-].[Cl-].[Cl-].[Cl-].[Cl-].[Cl-].[Ru].[Ru].[Ru]	16µM*
CC(C)[C@@H](CC(=O)N[C@@H]1CCCC[C@H]1C(=O)N[C@H](CC(=O)N[C@@H](CCC(=O)O)CC(=O)O)Cc1ccccc1)NC(=O)C[C@H](Cc1ccccc1)NC(=O)[C@@H]1CNCC[C@H]1N	4%
Cc1cccc(CNc2ncnc3ccc(-c4c(C)noc4C)cc23)c1	10%
Cc1ccc(NC(=O)/C=C/c2ccc3c(c2)OCO3)cc1S(=O)(=O)N1CCOCC1	28µM*
CC(=O)Nc1c(O)c2ccccc2[nH]c1=O	2%
CN(C)c1ncc2nc(-c3cc(F)cc(F)c3)c(=O)n(Cc3cccs3)c2n1	-11%
C=CCOC(=O)N[C@H](c1cccc(C(F)(F)F)c1)C(C(C)=O)C(C)=O	-4%
Cc1nc2cnc(Nc3ccccc3)nc2n(C)c1=O	-3%
Fc1ccccc1NC(=S)N(CCCN1CCOCC1)Cc1cccnc1	-1%
C[C@@](N)(Cc1ccc(O)c(O)c1)C(=O)O	5%
CNC(CC(=O)O)C(=O)O (stereo unspecified)	16%
CCN1C(=O)/C(=C2/C=Cc3cc(C)ccc3N2CC)N(C)C1=S	14µM*
O=c1c(-c2cccc(F)c2)nc2cncnc2n1C1CC1	7%
CC(C)OC(=O)c1cccc(-c2ccc(C=O)o2)c1	9%
CC1(C)C(=O)Nc2ccccc2N1C(=O)CSc1nc(-c2ccccc2)cs1	10%
Cc1noc(C)c1C(=O)N1CCC[C@@]2(CCN(c3ncccn3)C2)C1	-3%
O=c1c(-c2ccc(F)cc2)nc2cnc(Nc3ccccc3)nc2n1Cc1cccs1	9%
CCOC(=O)C(=O)C1(C(=O)OCC)Oc2cc(OC)cc(OC)c2C(=O)C1c1ccccc1 (stereo unspecified)	16%
CCCC(=O)N1c2ccccc2C(=C2SC(C(=O)OC)=C(C(=O)OC)S2)C(=S)C1(C)C	13µM*
c1cncc(CNc2ncnc3sc4c(c23)CCC4)c1	-14%[57.5 µM]
COc1ccccc1C(=O)NC1CCN(C(=S)NCCc2ccccc2)CC1	1%
COc1cccc(NCc2cc(=O)oc3cc(-c4ccccc4)c(O)cc23)c1	28µM*
CC(C)(C)C(=O)NC(NC(=O)C(C)(C)C)c1ccc([N+](=O)[O-])cc1	-6%
O=C(O)c1ccc(COc2ccccc2/C=C2\NC(=O)N(Cc3ccccc3F)C2=O)cc1	35%
SMILES	ERK EGF block
O=Cc1s/c(=N\S(=O)(=O)c2ccccc2)n(CCCCl)c1Cl	22µM*
CN(C)c1ccc(C=NC(CO)C(O)c2ccc([N+](=O)[O-])cc2)cc1 (stereo unspecified)	11%[57.5 µM]
COc1cccc(-c2nc(NCCc3c[nH]c4ccc(OC)cc34)c3ccccc3n2)c1	25µM*
N#C/C(=C\c1ccc(-c2ccccc2[N+](=O)[O-])o1)C(N)=O	-4%[57.5 µM]
O=C(O)c1ccc(OCCn2ccnc2)cc1	-7%[57.5 µM]
O=C1CCC=C1C(O)c1ccc(Cl)cc1 (stereo unspecified)	-8%
O=S(=O)(Nc1ccc(N2CCCCC2)cc1)c1ccccc1	3%
CN(C)S(=O)(=O)c1cccc(NC(=O)c2cncc(Br)c2)c1	4%
C[C@@H](C(=O)Nc1ccc2ccccc2c1)[C@@H]1C[C@@]1(C)[C@@H](NS(=O)(=O)c1ccc(-c2ccccc2)cc1)c1ccccc1	-10%
COC(=O)C1C(=O)C(C(=O)/C=C/c2ccco2)C(=O)CC1(C)C (stereo unspecified)	-12%
CN1C/C(=N\S(=O)(=O)c2ccccc2)N(C)C1=O	12%
Cc1nn(-c2ccccc2)c(N2CCCC2)c1/C=N/Nc1ccc(S(=O)(=O)Nc2ccccc2)cc1[N+](=O)[O-]	4%
O=C(c1ccncc1)N1CCC[C@@]2(CCN(c3ccccn3)C2)C1	-4%
CC(=O)/C=C\C1[C@]2(C)CCCC(C)(C)C2CC[C@@]1(C)O (stereo partly specified)	30%
CC1=NN(c2ccccc2)C(=O)/C1=C\c1cn(C)c2ccccc12	14µM*
Cc1c2ccccc2c(CSC(=N)N)c2ccccc12	1%
CC(C)(/C=N/NC(=O)CSCc1ccc(Cl)cc1)CCC#N	-3%
COc1cccc([C@@H]2Oc3ccc(Br)cc3C(=O)[C@H]2OC(=O)NS(=O)(=O)c2ccc(C)cc2)c1	-3%
Nc1nc2c(nc(Sc3ccc(Cl)cc3)n2C2OC(CO)C(O)C2O)c(=O)[nH]1 (stereo unspecified)	25%
COC(=O)CC1C(C)(C)C(O)C2CC3=C4C=C(OC)OC(c5ccoc5)[C@]4(C)CCC3[C@@]1(C)C2=O (stereo partly specified)	9%
CC1=NN(CCC#N)C(=O)/C1=C/c1ccc(N(C)C)cc1	-3%
CCOC(=O)N1CCN=C1SCc1ccc(Cl)c(Cl)c1	-5%
COc1ccc(-c2nc(-c3ccccc3)oc2NC(C)C)cc1	-7%
COC/C=C/C1=CC2=CC(=O)C(C)(OC(=O)c3ccc(Cl)nc3)C(=O)C2=CO1 (stereo unspecified)	-12%
c1ccc(-n2nnnc2Sc2ncnc3sc4c(c23)CCCC4)cc1	0%
SMILES	ERK EGF block
COc1ccc2c(c1-c1c3c(cc(Br)c1OC)CCCC3)CCCC2	-8%
O=Nc1c(-c2c(O)[nH]c3cc(Br)ccc23)[nH]c2ccccc12	28µM*
COc1ccc(N2C(=O)C3C(C2=O)C3(c2ccccc2)c2ccccc2)cc1 (stereo unspecified)	-4%[57.5 µM]
CNC(=O)CSc1nnc(-c2ccccc2F)n1CCc1ccccc1	13%[57.5 µM]
CN(C)c1ccc(C(c2ccc(N(C)C)cc2)c2ccc([N+](=O)[O-])cc2)cc1	14µM*
Cc1cccc(N2NC(=O)/C(=C/c3ccc(-c4ccc(Cl)c(C(=O)O)c4)o3)C2=O)c1	-3%
COc1ccc(-c2nc(-c3ccccc3)c(NCc3ccccc3)o2)cc1	-8%
N[C@H](C(=O)O)[C@@H]1[C@@H](C(=O)O)C1(F)F	-3%
O=S(=O)(Nc1ncnc2sc3c(c12)CCC3)c1cc(F)ccc1F	-12%[57.5 µM]
CC1(C)CC(C(CCN(Cc2ccccc2)C(=O)c2ccco2)c2ccc(F)cc2)CCO1 (stereo unspecified)	22µM*
CCN1/C(=C2\C(=O)N(C)C(=S)N2C)C=Cc2cc(OC)ccc21	2%
Cc1cc(=O)n2[nH]c(N)c(N=Nc3ccccc3)c2n1	6%
O=C1/C(=C/c2ccc(O)c(O)c2)SC(=S)N1Nc1ccccc1	13µM*
Cc1cc([C@](C)(N)C(=O)O)ccc1P(=O)(O)O	-8%
COc1ccc2c(c1)C(=O)[C@H](OC(=O)N[C@H](C)C1CCCCC1)[C@@H](c1ccc(OC)c(Br)c1)O2	2%
Cc1cccc(CNc2ccnc(-c3cccc(NS(C)(=O)=O)c3)n2)c1	34%
CC(=O)N1CCN(C)CC1	2%
Cc1noc(C)c1C(=O)N1CCC2(CCCN(c3ccccn3)C2)CC1	20%
CN(C)S(=O)(=O)c1cccc(NC(=S)N/N=C/c2ccco2)c1	-6%[57.5 µM]
CN1C=CC=C/C1=C1/SC(=S)N(Cc2ccccc2)C1=O	23%
O=S(=O)(Cc1ccccc1)N=Nc1c(O)[nH]c2ccc(Br)cc12	2%[57.5 µM]
CCOc1cc(/C=N/N=C(N)N)ccc1OCc1ccc(Cl)cc1	32µM*
O=C(N/N=C/c1cn(-c2ccccc2)nc1-c1cc2ccccc2o1)c1cccnc1	7.1µM*
C=C1CCC2C(CC2(C)C)C(=O)CCC1O (stereo unspecified)	35%
